Measured values taken from PubChem BioAssay (NCATS).
Results filed as inconclusive are left out. Some of the results follow. The source made the active and inactive calls. Unless noted, calls follow the shape of the dose curve; as a rule, active = well fitted curve in the direction sought with a large enough effect; inconclusive = small, poorly fitted or top-dose-only effect, or another doubt; inactive = no such curve, though single readings can be large; an effect the other way counts as inactive or inconclusive. Peptide text beside a SMILES is read from it.

Tests used:
[1] = biological target: Endonuclease 4 (Escherichia coli (strain K12)) (UniProt P0A6C1); experiment: Counterscreen for APE1 Inhibitors: qHTS Validation Assay for Inhibitors of Endonuclease IV (AID 1708)
Procedure, shortened: (§1)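 Enzyme (2 nM) + compound, 15 min RT; add 50 nM TAMRA/BHQ-2 THF-site dsDNA; kinetic read ex525/em598, 3 reads/60 s; activity = read 3 − read 1. Buffer Tris pH 7.5, 50 mM NaCl, 2 mM MgCl2, DTT, Tween-20.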

[2] = qHTS for differential inhibitors of proliferation of Plasmodium falciparum line Dd2 (AID 1882); conditions: Potency: Plasmodium falciparum Dd2 proliferation inhibition; also: nearly all actives have a fitted effect of over 65% in size; also: potency is read from the fitted curve at half-maximal effect
Procedure, shortened: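 SYBR Green DNA fluorescence (ex 485, em 535 nm) after overnight lysis quantifies parasite growth; compound exposure lasted 72 h at 37 C on infected red cells at 2.5% hematocrit, 0.3% parasitemia (final). Artemisinin 0.29 uM and vehicle wells define normalization.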

[3] = biological target: Ferritin light chain (Equus caballus) (UniProt P02791); experiment: qHTS Validation Assay for Identification of Novel General Anesthetics (AID 2323); also: series mostly up to about 77 µM
Chain of Ferritin light chain (Equus caballus) (P02791 2-175 limits assumed): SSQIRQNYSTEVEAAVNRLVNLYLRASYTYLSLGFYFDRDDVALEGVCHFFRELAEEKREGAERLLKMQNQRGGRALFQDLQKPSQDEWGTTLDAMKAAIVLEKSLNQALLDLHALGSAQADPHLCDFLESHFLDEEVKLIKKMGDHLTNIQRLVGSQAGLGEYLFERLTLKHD
Procedure, shortened: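 Competitive displacement of profluorescent 1-aminoanthracene (1-AMA, 50% saturated solution in PBS) from 10 uM horse-spleen apoferritin. Compounds incubated 10 min at room temperature; fluorescence read at 380 nm excitation/535 nm emission, normalized to free 1-AMA and complex, fitted with four-parameter Hill equation.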

[4] = biological target: ATP-dependent DNA helicase Q1 (Homo sapiens) (UniProt P46063); experiment: qHTS Validation Assay for Inhibitors of RecQ-Like Dna Helicase 1 (RECQ1) (AID 2353)
Chain of ATP-dependent DNA helicase Q1 (Homo sapiens) (P46063 whole entry, looked up): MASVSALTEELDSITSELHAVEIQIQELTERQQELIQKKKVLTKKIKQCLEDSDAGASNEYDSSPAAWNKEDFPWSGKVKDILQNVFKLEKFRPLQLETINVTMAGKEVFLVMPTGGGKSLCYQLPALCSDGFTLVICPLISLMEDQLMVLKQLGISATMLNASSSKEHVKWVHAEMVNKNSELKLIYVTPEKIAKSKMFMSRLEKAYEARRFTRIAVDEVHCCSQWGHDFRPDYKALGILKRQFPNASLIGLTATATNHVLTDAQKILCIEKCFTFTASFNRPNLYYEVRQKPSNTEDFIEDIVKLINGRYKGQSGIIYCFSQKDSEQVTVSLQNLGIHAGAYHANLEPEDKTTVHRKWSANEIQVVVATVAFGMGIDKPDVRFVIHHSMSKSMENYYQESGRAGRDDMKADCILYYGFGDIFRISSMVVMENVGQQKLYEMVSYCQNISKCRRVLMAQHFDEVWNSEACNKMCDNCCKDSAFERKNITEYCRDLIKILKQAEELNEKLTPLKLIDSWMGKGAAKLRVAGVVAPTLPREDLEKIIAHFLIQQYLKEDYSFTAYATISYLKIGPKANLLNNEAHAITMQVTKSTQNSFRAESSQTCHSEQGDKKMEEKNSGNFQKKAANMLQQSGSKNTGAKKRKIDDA
Procedure, shortened: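 RECQ1T1 50 nM; forked duplex (20 bp + 30-nt ss tails) 200 nM, ATP 2 mM final; pH 8.0, 2 mM MgCl2, 2.5 ug/ml poly(dI-dC); 15 min compound preincubation; discontinuous kinetic read over 2 h at RT.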

[5] = biological target: RecQ-like DNA helicase BLM (Homo sapiens) (UniProt P54132); experiment: qHTS Validation Assay for Inhibitors of Bloom's syndrome helicase (BLM) (AID 2364); also: potency is read from the fitted curve at half-maximal effect
Chain of RecQ-like DNA helicase BLM (Homo sapiens) (P54132 whole entry, looked up): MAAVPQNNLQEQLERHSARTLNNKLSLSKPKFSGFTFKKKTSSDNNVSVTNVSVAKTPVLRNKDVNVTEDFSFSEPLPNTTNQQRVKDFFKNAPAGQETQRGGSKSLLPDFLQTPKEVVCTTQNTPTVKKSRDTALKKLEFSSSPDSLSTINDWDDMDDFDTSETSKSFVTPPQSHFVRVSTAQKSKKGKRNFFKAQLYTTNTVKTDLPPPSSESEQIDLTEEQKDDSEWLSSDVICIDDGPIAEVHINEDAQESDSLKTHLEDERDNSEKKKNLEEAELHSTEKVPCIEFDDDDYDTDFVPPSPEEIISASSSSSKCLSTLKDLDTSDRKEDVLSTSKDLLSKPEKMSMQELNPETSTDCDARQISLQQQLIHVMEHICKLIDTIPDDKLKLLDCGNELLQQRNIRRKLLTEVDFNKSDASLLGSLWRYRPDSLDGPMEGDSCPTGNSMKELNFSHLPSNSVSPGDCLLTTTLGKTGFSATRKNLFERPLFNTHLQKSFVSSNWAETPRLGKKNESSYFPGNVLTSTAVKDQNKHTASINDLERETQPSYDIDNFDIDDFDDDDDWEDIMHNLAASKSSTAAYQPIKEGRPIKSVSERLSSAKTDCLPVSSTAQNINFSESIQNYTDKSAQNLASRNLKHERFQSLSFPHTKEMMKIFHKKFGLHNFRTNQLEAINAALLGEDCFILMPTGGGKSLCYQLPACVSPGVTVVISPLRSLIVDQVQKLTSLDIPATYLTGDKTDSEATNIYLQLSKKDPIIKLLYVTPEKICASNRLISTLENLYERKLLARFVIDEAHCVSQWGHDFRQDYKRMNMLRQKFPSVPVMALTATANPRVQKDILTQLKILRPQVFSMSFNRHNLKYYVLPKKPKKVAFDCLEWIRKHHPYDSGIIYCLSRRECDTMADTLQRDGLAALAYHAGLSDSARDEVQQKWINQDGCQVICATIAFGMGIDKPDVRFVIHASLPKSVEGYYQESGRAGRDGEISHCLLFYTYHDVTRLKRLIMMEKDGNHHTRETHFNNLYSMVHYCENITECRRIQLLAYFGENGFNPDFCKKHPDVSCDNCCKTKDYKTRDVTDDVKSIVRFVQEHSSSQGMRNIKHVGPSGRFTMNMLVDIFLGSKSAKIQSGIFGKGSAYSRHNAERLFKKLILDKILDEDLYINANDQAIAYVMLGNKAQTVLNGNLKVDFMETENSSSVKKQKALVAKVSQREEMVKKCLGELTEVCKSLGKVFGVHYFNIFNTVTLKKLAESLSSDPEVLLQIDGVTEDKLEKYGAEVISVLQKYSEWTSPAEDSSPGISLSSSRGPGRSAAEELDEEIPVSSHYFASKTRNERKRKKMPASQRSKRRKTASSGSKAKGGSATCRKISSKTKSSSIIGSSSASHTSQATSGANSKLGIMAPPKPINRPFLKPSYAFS
Procedure, shortened: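 BLM 50 nM in 25 mM Tris-HCl pH 8.0, 5 mM NaCl, 2 mM MgCl2, 1 mM DTT, 0.01% Tween-20, 2.5 ug/ml poly(dI-dC); 15 min cpd preinc, RT. Start: 200 nM forked DNA + 2 mM ATP (final). TAMRA read, 2 reads 2 h apart.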

[6] = Cytometric Cell-Based qHTS for Inhibitors of the mTORC1 Signaling Pathway in MEF (Tsc2-/-, p53-/-) Cells (AID 2660); also: potency is read from the fitted curve at half-maximal effect
Procedure, shortened: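 Tsc2-/-, p53-/- MEFs (empty vector) exposed to compound 24 h at 37 C, fixed, stained with Alexa-488 anti-phospho-rpS6 Ser235/236 and propidium iodide. Acumen laser scanning; phospho-S6/PI ratio thresholded against 7.5 nM rapamycin, reported as % positive cells.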

[7] = High Content Imaging Cell-Based qHTS for Inhibitors of the mTORC1 Signaling Pathway in MEF (Tsc2-/-, p53-/-) Cells (AID 2666);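 also: percent of cells scored positive for phospho-rpS6 Ser235/236 immunostaining by imaging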; also: potency is read from the fitted curve at half-maximal effect
Procedure, shortened: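 Inhibition of rpS6 phosphorylation is measured by immunofluorescence imaging in empty-vector Tsc2-/-, p53-/- mouse embryonic fibroblasts after 24 hrs compound exposure at 37 degree Celsius. Results are reported as % positive cells per well.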

[8] = High Content Imaging Cell-Based qHTS for Inhibitors of the mTORC1 Signaling Pathway in MEF Cells (AID 2667);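 also: Tsc2-/- p53-/- MEFs stably re-expressing wild-type Tsc2 exposed 24 h; series mostly up to about 38 µM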
Procedure, shortened: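 Fixed-cell imaging of phospho-S6 (Ser235/236, Alexa-488) after 24 hrs of compound treatment at 37 degree Celsius. Signal was normalized to Hoechst, and thresholds from the highest and lowest wells split cells into % active versus % non-active.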

[9] = Cytometry Cell-Based qHTS for Inhibitors of the mTORC1 Signaling Pathway in MEF cells (AID 2668);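 also: Tsc2-/- p53-/- mouse embryonic fibroblasts stably re-expressing wild-type Tsc2; percent cells positive for phospho-rpS6 Ser235/236 relative to propidium iodide stain; series mostly up to about 38 µM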
Procedure, shortened: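 WT MEFs (Tsc2-/-, p53-/- stably re-expressing WT Tsc2) in DMEM + 10% FBS received compounds 24 hrs after plating, for 24 hrs at 37 degree Celsius. Fixed cells stained with Alexa-488 anti-phospho-rpS6 Ser235/236 and propidium iodide; laser-scanning cytometry read-out.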

[10] = Validation screen for small molecules that induce DNA re-replication in MCF 10A normal breast cells (AID 463097); also: nearly all actives have a fitted effect of over 60% in size; also: potency is read from the fitted curve at half-maximal effect
Procedure, shortened: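 Readout: Hoechst nuclear fluorescence intensity, 405 ex / 500-530 em, by scanning plate imager; re-replication scored as increase in nuclei with elevated DNA content. Cells exposed to compound 48 hr, 37 C, 5% CO2 beforehand.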

[11] = biological target: Ubiquitin carboxyl-terminal hydrolase 2 (Homo sapiens) (UniProt O75604); experiment: qHTS Validation Assay for Inhibitors of Ubiquitin-specific Protease USP2a Using CHOP2 as the Reporter (AID 463106)
Chain of Ubiquitin carboxyl-terminal hydrolase 2 (Homo sapiens) (O75604 whole entry, looked up): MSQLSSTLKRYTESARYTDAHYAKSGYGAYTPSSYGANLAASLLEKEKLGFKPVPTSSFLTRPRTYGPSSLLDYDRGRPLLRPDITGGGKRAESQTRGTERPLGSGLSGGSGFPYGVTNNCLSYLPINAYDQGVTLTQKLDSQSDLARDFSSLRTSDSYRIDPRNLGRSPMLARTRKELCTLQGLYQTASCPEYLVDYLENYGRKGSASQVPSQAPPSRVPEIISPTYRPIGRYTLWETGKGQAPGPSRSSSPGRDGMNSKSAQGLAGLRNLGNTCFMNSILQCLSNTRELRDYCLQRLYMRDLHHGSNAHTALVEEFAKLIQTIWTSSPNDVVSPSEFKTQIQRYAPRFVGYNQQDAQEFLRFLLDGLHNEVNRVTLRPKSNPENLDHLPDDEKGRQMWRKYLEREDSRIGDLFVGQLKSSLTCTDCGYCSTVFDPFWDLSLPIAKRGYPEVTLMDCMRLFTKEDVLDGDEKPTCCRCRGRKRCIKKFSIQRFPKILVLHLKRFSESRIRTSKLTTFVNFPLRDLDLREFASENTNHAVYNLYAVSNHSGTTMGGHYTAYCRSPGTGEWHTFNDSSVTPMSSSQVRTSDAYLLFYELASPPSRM
Procedure, shortened: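 Inhibition is expressed relative to NEM as the full-inhibition control, with concentration-response curves classed by fit quality, magnitude and activity. Enzyme (USP2 core, 10nM) meets 25nM Ub-CHOP2 after compound preincubation; readings are taken at 60min.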

[12] = qHTS for differential inhibitors of proliferation of Plasmodium falciparum line 7G8 (AID 1815);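 also: parasite growth measured after three days of incubation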; also: potency is read from the fitted curve at half-maximal effect
[13] = qHTS for differential inhibitors of proliferation of Plasmodium falciparum line GB4 (AID 1816); conditions: Potency: Plasmodium falciparum GB4 proliferation inhibition;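 also: parasite growth measured after 72 h incubation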; also: potency is read from the fitted curve at half-maximal effect
[14] = qHTS for differential inhibitors of proliferation of Plasmodium falciparum line 3D7 (AID 1876); also: potency is read from the fitted curve at half-maximal effect
[15] = qHTS for differential inhibitors of proliferation of Plasmodium falciparum line D10 (AID 1877);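 also: parasites grown with compound for 72 h before DNA staining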; also: potency is read from the fitted curve at half-maximal effect
[16] = qHTS for differential inhibitors of proliferation of Plasmodium falciparum line HB3 (AID 1886); conditions: Potency: Plasmodium falciparum HB3 proliferation inhibition;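 also: parasites grown with compound for 72 h before SYBR Green readout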; also: potency is read from the fitted curve at half-maximal effect
[17] = qHTS Assay for Modulators of Human Peripheral Myelin Protein 22 (PMP22) Expression/Activity (AID 1967; active = well fitted curve in the direction sought with a large enough effect in the signal ratio; the % refers to the signal ratio)
Procedure, shortened: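 MSC80 mouse Schwann cells stably carrying Pmp22 promoter–green click beetle luciferase plus EF-alpha–red luciferase control were dosed for 24h at 37 °C. Dual-colour luminescence was filter-overlap corrected; %Activity came from green/red ratio versus untreated cells.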

[18] = qHTS for differential inhibitors of proliferation of Plasmodium falciparum line W2 (AID 1883); conditions: Potency: Plasmodium falciparum W2 proliferation inhibition;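 also: parasites grown with compound for 72 h before lysis and staining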; also: potency is read from the fitted curve at half-maximal effect
[19] = qHTS Assay for Identification of Small Molecule Inducers of Hypoxia Response (AID 2120; active = well fitted curve in the direction sought with a large enough effect in the signal ratio, with a control signal flat, not every such curve was filed as active; the % refers to the signal ratio)
Procedure, shortened: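 Reporter induction read as the CCF4 blue/green (460nm/530nm) emission ratio after 2.5 h dye loading at room temperature. ME-180 HRE-beta-lactamase cells received titrated compounds for 17 h at 37 degrees Celsius; AC50 values derived.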

[20] = biological target: Endonuclease 4 (Escherichia coli (strain K12)) (UniProt P0A6C1); experiment: Counterscreen for APE1 Inhibitors: qHTS Assay for Inhibitors of Endonuclease IV (AID 2565)
Procedure, shortened: as §1

Measured: Potency

Cc1c(OCC(F)(F)F)ccnc1CS(=O)c1nc2ccccc2[nH]1 (stereo unspecified)
inactive: [1] | [2] | [3] | [4] | [5] | [6] | [7] | [8] | [9] | [10] | [11]

CC1(C)NC(=O)N(c2ccc([N+](=O)[O-])c(C(F)(F)F)c2)C1=O
not listed: [18] | [19] | [20]
inactive: all other assays above

CCN(CC)C(=S)SSC(=S)N(CC)CC
inactive: [1] | [4] | [5] | [8] | [11]
active: [13] 5.01 µM | [14] 2.82 µM | [7] 1.85 µM

NC(=NCc1ccccc1)NC(=O)c1nc(Cl)c(N)nc1N
active: [12] 2 µM | [13] 3.16 µM | [14] 0.562 µM | [15] 0.891 µM | [18] 5.01 µM | [16] 1 µM
not listed: [2] | [10] | [17] | [19] | [20]
inactive: all other assays above

NNc1nncc2ccccc12
not listed: [5] | [12] | [15] | [17] | [18] | [19] | [20]
inactive: all other assays above

COc1cc2nc(N3CCN(C(=O)C4CCCO4)CC3)nc(N)c2cc1OC (stereo unspecified)
active: [18] 11.2 µM
not listed: [1] | [12] | [13] | [14] | [15] | [16] | [19] | [20]
inactive: all other assays above

OC(CN1CCN(c2cccc(Cl)c2)CC1)C(c1ccccc1)c1ccccc1 (stereo unspecified)
inactive: [3] | [4] | [6] | [7] | [8] | [9] | [11]
active: [12] 14.1 µM | [18] 10 µM

O=c1c(O)c(-c2ccc(O)cc2O)oc2cc(O)cc(O)c12
not listed: [1] | [5] | [11] | [17] | [19] | [20]
inactive: all other assays above

CCCCC(CC)COC(=O)C(C#N)=C(c1ccccc1)c1ccccc1 (stereo unspecified)
inactive: [19]

O=C1c2ccccc2-c2n[nH]c3cccc1c23
inactive: [4] | [5] | [6] | [7] | [8] | [10] | [11]
active: [12] 10 µM | [14] 12.6 µM | [18] 7.94 µM

COc1cc2c(cc1OC)C1CC(=O)C(CC(C)C)CN1CC2 (stereo unspecified)
inactive: [6] | [7] | [8] | [11]

COc1ccccc1N1CCN(CCN(C(=O)C2CCCCC2)c2ccccn2)CC1
active: [12] 2.24 µM | [18] 7.94 µM | [16] 11.2 µM
inactive: [3] | [4] | [6] | [7] | [8] | [9] | [10] | [11]

CCOC(=O)C(C)Oc1cccc2c(=O)n(CC(=O)Nc3ccc4c(c3)OCCO4)ccc12 (stereo unspecified)
inactive: [6] | [7] | [8] | [9] | [11]

c1ccc2[nH]c(-c3cscn3)nc2c1
inactive: [19]

O=C(NCC1CCCCN1)c1cc(OCC(F)(F)F)ccc1OCC(F)(F)F (stereo unspecified)
inactive: [1] | [3] | [4] | [5] | [10]

Cc1nc2n(c(=O)c1CCN1CCC(c3noc4cc(F)ccc34)CC1)CCCC2
inactive: [1] | [3] | [4] | [5] | [10]

Oc1ccc2ccccc2c1SSc1c(O)ccc2ccccc12
inactive: [6] | [7] | [8] | [9]

CS(=O)(=O)OCCCCOS(C)(=O)=O
inactive: [19]

COC(=O)[C@H](Cc1ccccc1)NC(=O)[C@@H](N)CC(=O)O (H-Asp-Phe-OMe)
inactive: [19]

Nc1ccn([C@@H]2O[C@H](CO)[C@@H](O)C2O)c(=O)n1 (stereo partly specified)
inactive: [7] | [11]

CC(=O)N1CCN(c2ccc(OC[C@H]3CO[C@](Cn4ccnc4)(c4ccc(Cl)cc4Cl)O3)cc2)CC1
inactive: [1] | [4] | [6] | [7] | [8] | [9] | [11]

Nc1ccc(S(N)(=O)=O)cc1
inactive: [19]

CC(C)c1ccc2c(c1)c(SC(C)(C)C)c(CC(C)(C)C(=O)O)n2Cc1ccc(Cl)cc1
active: [12] 5.01 µM | [13] 5.01 µM | [14] 6.31 µM | [15] 12.6 µM | [2] 12.6 µM | [18] 3.16 µM | [16] 11.2 µM | [5] 28.2 µM | [10] 10 µM
inactive: [20] | [6] | [7] | [8]

Oc1ccc(-c2nc(-c3ccc(F)cc3)c(-c3ccncc3)[nH]2)cc1
inactive: [3] | [4] | [6] | [7] | [8] | [9] | [11]
active: [13] 12.6 µM | [14] 11.2 µM | [2] 11.2 µM | [18] 6.31 µM

Nc1nc(N)c(N=O)c(OCC2CCCCC2)n1
active: [6] 14.7 µM | [7] 14.7 µM
inactive: [11]

CC1(C)C(=O)N(CCN2CCC(C(=O)c3ccc(F)cc3)CC2)c2ccccc21
inactive: [4] | [6] | [7] | [8] | [9] | [11]
active: [12] 6.31 µM | [13] 12.6 µM | [14] 11.2 µM | [18] 6.31 µM | [16] 12.6 µM

NS(=O)(=O)c1cc(C(=O)O)c(NCc2ccco2)cc1Cl
inactive: [19]
